Structures are written as SMILES. About 2,400 (0.69%) of roughly 350,000 compounds were called active. Cut-off read from the data, not from the text of the source: active = inhibition above about 41%; inconclusive = no clear call, values can overlap the other calls; inactive = below that. This excerpt belongs to a sample that is enriched for actives.

This test in a line: EBV LMP1-driven NF-kappaB luciferase reporter inhibitors, primary screen, cell-based, luminescence, single point (AID 504558).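 Note: 0% = neutral control wells and 100% = reference inhibitor control.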 The settings on record: LMP1-induced NF-kappaB luciferase reporter cells, at 12.5 µM, hits give high values.
The term inhibition denotes the drop in the measured response relative to a control, in per cent. Regarding `Nc1nnn(CC(=O)N/N=C/c2ccc(O)cc2)n1`, the inhibition was -8.43% (inactive).

In the case of `O=C(CSc1ncnc2sccc12)N1CCN(C(=O)c2cccs2)CC1`, the inhibition was 69.5% (active).

Turning to `COc1ccc(-c2nnc(NC(=O)CS(=O)(=O)c3ccc(Cl)cc3)o2)c(OC)c1`, the inhibition was -10.8% (inactive).

Take `CN(C)CCCN(C(=O)c1ccc(S(=O)(=O)N2CCCc3ccccc32)cc1)c1nc2ccc(F)cc2s1`: the inhibition was -4.71% (inactive).

`Cc1csc(SCC(=O)Nc2ccc(C)c(S(=O)(=O)N(C)C)c2)n1`: the inhibition was -5.08% (inactive).

For `Cc1ccc(CCNC(=O)CN2C(=O)CSc3ccc(S(=O)(=O)N4CCOCC4)cc32)cc1`, the inhibition is -9.19% (inactive).

For the molecule `Cc1ccccc1NC(=O)Cc1nc(COC(=O)CNC(=O)c2ccc(Cl)cc2Cl)cs1`, the inhibition is -5.79% (inactive).

Regarding `COc1ccc(S(=O)(=O)N2CCC(C(=O)NCCC(=O)NCCc3cccc(F)c3)CC2)cc1`, the inhibition is 6.77% (inactive).

On to `CN1OC[C@@H]2CN(S(=O)(=O)c3cccc(C(F)(F)F)c3)[C@H](c3ccc(-c4cc5ccccc5o4)cc3)C[C@@H]21`, for which the inhibition is 23.8% (inactive).

On to `CNC(=O)c1csc(-c2ccccc2)n1`, for which the inhibition is 6.33% (inactive).

`CN(C)C(CNC(=O)c1cc(Br)c(Br)s1)c1ccco1` (configuration not stated): the inhibition is -1.49% (inactive).

For the molecule `C=CCNc1cnn(-c2ccc(C)cc2)c(=O)c1Cl`, the inhibition was -12.1% (inactive).

Turning to `COc1ccc(NC(=O)CN(C)C(=O)c2cc(C)oc2C)cc1`, the inhibition was -4.83% (inactive).

As for `COc1ccc(C2=Nc3cc(C)ccc3OC2)cc1`, the inhibition is 91.3% (active).

As to `CCN(CC)c1ccc(NC(=O)c2ccc(Cl)nc2)cc1`, the inhibition is 2.91% (inactive).

As to `O=NN(CCCl)C(=O)NCCc1cccc[n+]1[O-]`, the inhibition is 1.36% (inactive).

For the molecule `C[C@H]1Cn2cnc(C(=O)N[C@@H](Cc3c[nH]c4ccccc34)C(=O)OC(C)(C)C)c2C(=O)N1`, the inhibition is -25.3% (inactive).

On to `Cc1cc(=O)[nH]c(=S)[nH]1`, for which the inhibition is 80.5% (active).

For the molecule `O=C(C1CC1)N1N=C(c2ccc(Br)cc2)CC1(O)C(F)(F)F` (configuration not stated), the inhibition was 48.3% (active).

In the case of `CCN(CC)C(=O)c1sc2nc(-c3ccccc3)ccc2c1N`, the inhibition is -15.3% (inactive).

As for `CC(C)c1cc(C(=O)N(C)C2CCCN(Cc3ccccc3F)C2)n(C)n1` (configuration not stated), the inhibition is 3.75% (inactive).

With `CCc1nnc(NC(=O)c2cc(S(=O)(=O)N3CCCCC3)ccc2C)s1`, the inhibition was 2.74% (inactive).

Consider `O=C(O)CCCc1ccccc1`, for which the inhibition was 65.7% (active).

Turning to `CCOc1ccc(S(=O)(=O)NCCC(=O)NNC(=O)c2ccc(F)cc2)cc1`, the inhibition was -8.7% (inactive).

For `CCN(CC)C(=O)C1=C(C)N(Cc2ccc(C(C)(C)C)cc2)C(=O)C(CC(=O)NCc2cccc3ccccc23)C1` (configuration not stated), the inhibition was -0.881% (inactive).

Take `COc1ccc(OC)c(-c2csc(-c3cccs3)n2)c1`: the inhibition is 0.747% (inactive).

In the case of `CN1OC[C@@H]2CN[C@H](c3ccc(-c4ccccc4)cc3)C[C@@H]21`, the inhibition is -14.4% (inactive).

On to `COC(=O)c1sc(NC(=S)NC(=O)c2ccc(C)cc2)nc1C`, for which the inhibition is -2.09% (inactive).

On to `COc1cnc(-c2ccccn2)nc1Oc1ccc(C(C)(C)C)cc1`, for which the inhibition is -4.07% (inactive).

In the case of `CC(=O)Nc1ccccc1NC(=O)c1cc(C)cc(C)c1`, the inhibition is -2.05% (inactive).

In the case of `Cc1csc(NC(=O)c2ccc(-c3ccc(Cl)cc3Cl)o2)n1`, the inhibition was 5.23% (inactive).

As to `CCCCCCCCCCOC(=O)C[N+](C)(C)CC1CCCCC1O` (configuration not stated), the inhibition was 51% (active).

For `CC(=O)NNC(=O)c1csc(Cc2c(Cl)sc3ccc(Cl)cc23)n1`, the inhibition is 8.06% (inactive).

As to `COc1ccc(C(=O)/C=C/Nc2ccccn2)cc1`, the inhibition is 67% (active).

As for `Cc1ccc(C2=C/C(=C\c3cccnc3)C(=O)O2)cc1`, the inhibition was 43.1% (active).

With `Fc1ccc2[nH]c3c(N4CCSCC4)ncnc3c2c1`, the inhibition was 53.7% (active).

In the case of `COc1ccc(CCN=C2SCC(=O)N2Cc2ccccc2)cc1OC`, the inhibition was 6.74% (inactive).

On to `CCc1nc2c(=O)[nH]cnc2o1`, for which the inhibition is 1.63% (inactive).

In the case of `CC(OC(=O)c1ccc(Cl)cc1O)C(=O)NCCC1=CCCCC1` (configuration not stated), the inhibition is -1.59% (inactive).

Regarding `Cc1ccc(S(=O)(=O)N2C[C@H]3n4c(=O)ccc(=O)n4C[C@H](OC(=O)NC4CCCC4)[C@@]3(O)C2)cc1`, the inhibition was 0.795% (inactive).

Regarding `C[C@@H]1CN([C@H](C)CO)S(=O)(=O)c2ccc(C#CC3CCCCC3)cc2O[C@H]1CN(C)C(=O)Cc1ccncc1`, the inhibition was -11.3% (inactive).

Turning to `COc1ccc(C(C)=O)cc1CSc1nc2nc(C)cc(C)n2n1`, the inhibition is 6.79% (inactive).

The values are drawn from PubChem BioAssay AID504558 (Broad Institute, 2011).
